Laboratory results: PubChem BioAssay (NCATS)
Inconclusive results are not listed. Active and inactive are the calls of the source. Unless noted, calls follow the shape of the dose curve; as a rule, active = well fitted curve in the direction sought with a large enough effect; inconclusive = small, poorly fitted or top-dose-only effect, or another doubt; inactive = no such curve, though single readings can be large; an effect the other way counts as inactive or inconclusive.

How the values were obtained:
[1] = Cytometric Cell-Based qHTS for Inhibitors of the mTORC1 Signaling Pathway in MEF (Tsc2-/-, p53-/-) Cells (AID 2660);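 also: percent of cells above a phospho-rpS6 to PI ratio cutoff in each well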
In short: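 Immunofluorescence qHTS of rpS6 Ser235/236 phosphorylation: MEFs (Tsc2-/-, p53-/-) treated 24 h, 37 C, in DMEM + 10% FBS. Alexa-488 signal normalized to PI count, referenced to rapamycin (7.5 nM) and DMSO; PI cell number recorded for viability.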

[2] = High Content Imaging Cell-Based qHTS for Inhibitors of the mTORC1 Signaling Pathway in MEF Cells (AID 2667);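 also: Tsc2-/- p53-/- MEFs stably re-expressing wild-type Tsc2 exposed 24 h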
In short: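 WT MEFs (Tsc2-/-, p53-/- re-expressing Tsc2), in DMEM + 10% FBS, were treated with compound for 24 h at 37 C. Cells were then fixed and stained for phospho-rpS6 Ser235/236 with propidium iodide as cell count. Values are % positive cells, with thresholds set against rapamycin-treated cells.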

[3] = Cytometry Cell-Based qHTS for Inhibitors of the mTORC1 Signaling Pathway in MEF cells (AID 2668);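 also: Tsc2-/- p53-/- mouse embryonic fibroblasts stably re-expressing wild-type Tsc2; percent cells positive for phospho-rpS6 Ser235/236 relative to propidium iodide stain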
In short: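 WT MEFs (Tsc2-/-, p53-/- stably re-expressing WT Tsc2) in DMEM + 10% FBS received compounds 24 hrs after plating, for 24 hrs at 37 degree Celsius. Fixed cells stained with Alexa-488 anti-phospho-rpS6 Ser235/236 and propidium iodide; laser-scanning cytometry read-out.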

[4] = target: Ubiquitin carboxyl-terminal hydrolase 2 (Homo sapiens) (UniProt O75604); assay: qHTS Validation Assay for Inhibitors of Ubiquitin-specific Protease USP2a Using CHOP2 as the Reporter (AID 463106)
In short: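 USP2 core (10 nM final) was preincubated with compound 30 min at RT in pH 8.0 Tris/CaCl2/beta-ME/CHAPS buffer. Ub-CHOP2 and reporter substrate (25 nM final each) were then added, with fluorescence (Ex 485/Em 531) read after 60 min. Data were normalized to NEM full inhibition and fitted to concentration-response curves.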

[5] = target: DNA polymerase III PolC-type (Bacillus subtilis (strain 168)) (UniProt P13267); assay: qHTS Validation Assay for the Inhibitors of DNA Replication in Gram-Positive Bacteria (AID 485295); also: potency is read from the fitted curve at half-maximal effect
In short: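 Reconstituted B. subtilis holoenzyme (Pol III, beta clamp, SSB, primase) was preincubated with compound at room temperature, then given single-stranded circular M13Gori plus dNTPs and NTPs. EDTA-containing PicoGreen stopped the reaction, and dsDNA product was read by fluorescence.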

[6] = target: Tumor susceptibility gene 101 protein (Homo sapiens) (UniProt Q99816); assay: qHTS Validation Assay for Iinhibitors of HIV-1 Budding by Blocking the Interaction of PTAP/TSG101 (AID 485342; calls by dose curve)
In short: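 Tsg101 binding domain (10 uM final) in pH 7.5 HEPES/NaCl/Tween 20/EDTA/TCEP buffer was mixed with pin-transferred compounds, then FITC-labeled PTAP peptide (50 nM final) was added; after 20 min at r.t., fluorescence polarization was read.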

[7] = target: Beta-2 adrenergic receptor (Homo sapiens) (UniProt P07550); assay: qHTS validation assay of beta-arrestin-biased ligands of beta2-adrenergic receptor (AID 485366)
In short: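 Arrestin-recruitment (Tango) reporter: ligand-bound beta2-AR recruits beta-arrestin, releasing tTA, which upregulates luciferase. Titrations of up to 46 microM incubated 18 hr at 37 degrees C before luminescent readout.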

[8] = target: ATP-dependent 6-phosphofructokinase (Trypanosoma brucei brucei) (UniProt O15648); assay: qHTS Validation Assay to Find Inhibitors of T. brucei phosphofructokinase (AID 485368); conditions: outcome: dose series up to 57.5 µM
In short: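 Steps: substrate mix (0.5 mM F6P, 0.1 mM ATP, MgCl2, TEA pH 8.0); compound; 1.25 nM T. brucei PFK; 45 min RT; ATP depletion 10 min; ADP-to-ATP detection 10 min; luminescence read; curve fitting and classification.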

[9] = target: Thioredoxin reductase 1, cytoplasmic (Rattus norvegicus) (UniProt O89049); assay: qHTS Assay for Substrates of Mammalian Selenoprotein Thioredoxin Reductase 1 (TrxR1) (AID 488772);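 also: NADPH fluorescence in the first read after selenite addition and not the 8 min delta; a drop in NADPH fluorescence below the no-compound background marks a TrxR1 substrate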
In short: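 Quantitative HTS in Tris-HCl buffer at pH 7.5 with EDTA and Tween-20, using rat TrxR1, 400 uM NADPH and 400 uM selenite (final). A fall in initial NADPH fluorescence relative to background marked substrate behaviour.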

[10] = qHTS Validation Assay to Find Inhibitors of Chronic Active B-Cell Receptor Signaling (AID 485345; active = well fitted curve in the direction sought with a large enough effect in the main read-out, with a control signal flat, not every such curve was filed as active)
In short: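 TMD8 ABC-DLBCL cells stably carrying doxycycline-inducible IkappaBalpha–green luciferase fusion plus unfused red luciferase; compounds 46 uM to 3 nM, 4 h at 37C with doxycycline. Corrected green/red luminescence ratio normalized to 10 uM MG-132 and basal cell wells; curves fitted.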

[11] = qHTS for differential inhibitors of proliferation of Plasmodium falciparum line HB3 (AID 1886); conditions: Potency: Plasmodium falciparum HB3 proliferation inhibition;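 also: parasites grown with compound for 72 h before SYBR Green readout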; also: potency is read from the fitted curve at half-maximal effect
[12] = target: ATP-dependent DNA helicase Q1 (Homo sapiens) (UniProt P46063); assay: qHTS Validation Assay for Inhibitors of RecQ-Like Dna Helicase 1 (RECQ1) (AID 2353)
In short: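 50 nM RECQ1T1 preincubated 15 min with compound in Tris pH 8.0 buffer with MgCl2, DTT, Tween-20 and 2.5 ug/ml poly(dI-dC); started with 200 nM TAMRA/BHQ-2 forked duplex and 2 mM ATP. Unwinding read as fluorescence (525/598 nm), two reads 2 h apart.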

[13] = Validation screen for small molecules that induce DNA re-replication in MCF 10A normal breast cells (AID 463097); also: nearly all actives have a fitted effect of over 60% in size; also: potency is read from the fitted curve at half-maximal effect
In short: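 Readout: Hoechst nuclear fluorescence intensity, 405 ex / 500-530 em, by scanning plate imager; re-replication scored as increase in nuclei with elevated DNA content. Cells exposed to compound 48 hr, 37 C, 5% CO2 beforehand.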

[14] = target: Ferritin light chain (Equus caballus) (UniProt P02791); assay: qHTS Validation Assay for Identification of Novel General Anesthetics (AID 2323)
In short: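 Competitive displacement of profluorescent 1-aminoanthracene (1-AMA, 50% saturated solution in PBS) from 10 uM horse-spleen apoferritin. Compounds incubated 10 min at room temperature; fluorescence read at 380 nm excitation/535 nm emission, normalized to free 1-AMA and complex, fitted with four-parameter Hill equation.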

[15] = High Content Imaging Cell-Based qHTS for Inhibitors of the mTORC1 Signaling Pathway in MEF (Tsc2-/-, p53-/-) Cells (AID 2666); conditions: at 38.3 µM (top of the series);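 also: percent of cells scored positive for phospho-rpS6 Ser235/236 immunostaining by imaging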
In short: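 Phospho-rpS6 (Ser235/236) immunofluorescence, normalized and scored as % positive cells using rapamycin and DMSO controls, was read in empty-vector Tsc2-/-, p53-/- MEFs after 24 h compound exposure at 37 C; propidium iodide counted cells.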

[16] = Quantitative high throughput screen for delayed death inhibitors of the malarial parasite plastid, 96 hour incubation (AID 488745);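 also: luciferase-expressing P. falciparum in erythrocytes at 2% hematocrit and 0.1% parasitemia; nearly all actives have a fitted effect of over 70% in size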
In short: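 Growth of reporter-bearing P. falciparum in red cells is measured after 96 h with compound, covering two erythrocytic cycles. Luminescence from the integrated luciferase serves as the growth signal.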

[17] = Quantitative high throughput screen for delayed death inhibitors of the malarial parasite plastid, 48 hour incubation (AID 488752); also: nearly all actives have a fitted effect of over 65% in size
In short: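 One parasite generation (48 h, 37 C, 5% CO2) of luciferase-reporter P. falciparum in erythrocytes is run with test compound; decreased luminescence indicates inhibited growth.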

[18] = target: RecQ-like DNA helicase BLM (Homo sapiens) (UniProt P54132); assay: qHTS Validation Assay for Inhibitors of Bloom's syndrome helicase (BLM) (AID 2364); also: potency is read from the fitted curve at half-maximal effect
In short: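 50 nM BLM preincubated 15 min at room temperature with compound in pH 8.0 Tris buffer containing 2.5 ug/ml poly(dI-dC); started with 200 nM TAMRA/BHQ-2 forked duplex and 2 mM ATP (final). Unwinding read as TAMRA fluorescence increase, two reads 2 h apart.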

Measured: Potency

ATP-dependent 6-phosphofructokinase (Trypanosoma brucei brucei), sequence (O15648 whole entry, looked up): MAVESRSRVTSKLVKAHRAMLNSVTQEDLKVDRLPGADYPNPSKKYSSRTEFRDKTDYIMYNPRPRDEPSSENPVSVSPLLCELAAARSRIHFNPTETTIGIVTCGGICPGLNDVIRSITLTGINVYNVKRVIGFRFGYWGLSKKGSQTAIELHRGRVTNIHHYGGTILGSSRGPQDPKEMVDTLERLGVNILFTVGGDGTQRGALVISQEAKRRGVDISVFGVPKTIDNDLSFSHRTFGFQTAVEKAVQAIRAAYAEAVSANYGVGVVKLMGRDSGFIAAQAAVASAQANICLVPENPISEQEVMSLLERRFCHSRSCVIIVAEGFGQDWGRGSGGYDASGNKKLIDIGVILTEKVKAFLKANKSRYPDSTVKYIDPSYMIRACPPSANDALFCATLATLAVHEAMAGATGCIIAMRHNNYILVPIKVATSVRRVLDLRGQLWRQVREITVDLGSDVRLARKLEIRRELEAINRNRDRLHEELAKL
Ubiquitin carboxyl-terminal hydrolase 2 (Homo sapiens), sequence (O75604 whole entry, looked up): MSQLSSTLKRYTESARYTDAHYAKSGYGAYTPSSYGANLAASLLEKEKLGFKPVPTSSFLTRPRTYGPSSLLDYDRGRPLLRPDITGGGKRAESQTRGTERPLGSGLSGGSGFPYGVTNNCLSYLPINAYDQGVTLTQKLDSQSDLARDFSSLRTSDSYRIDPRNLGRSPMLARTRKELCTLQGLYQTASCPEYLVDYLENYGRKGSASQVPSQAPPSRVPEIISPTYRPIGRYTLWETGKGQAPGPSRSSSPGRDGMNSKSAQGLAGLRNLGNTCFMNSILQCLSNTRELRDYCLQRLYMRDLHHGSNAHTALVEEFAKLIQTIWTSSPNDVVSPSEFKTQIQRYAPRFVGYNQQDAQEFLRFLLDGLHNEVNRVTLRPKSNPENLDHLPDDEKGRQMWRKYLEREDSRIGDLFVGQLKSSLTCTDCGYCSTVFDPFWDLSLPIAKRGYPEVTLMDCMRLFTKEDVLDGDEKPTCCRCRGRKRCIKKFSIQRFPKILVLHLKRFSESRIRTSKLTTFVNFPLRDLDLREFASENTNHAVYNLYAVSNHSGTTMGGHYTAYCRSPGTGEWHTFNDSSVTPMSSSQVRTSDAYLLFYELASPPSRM
Beta-2 adrenergic receptor (Homo sapiens), sequence (P07550 whole entry, looked up): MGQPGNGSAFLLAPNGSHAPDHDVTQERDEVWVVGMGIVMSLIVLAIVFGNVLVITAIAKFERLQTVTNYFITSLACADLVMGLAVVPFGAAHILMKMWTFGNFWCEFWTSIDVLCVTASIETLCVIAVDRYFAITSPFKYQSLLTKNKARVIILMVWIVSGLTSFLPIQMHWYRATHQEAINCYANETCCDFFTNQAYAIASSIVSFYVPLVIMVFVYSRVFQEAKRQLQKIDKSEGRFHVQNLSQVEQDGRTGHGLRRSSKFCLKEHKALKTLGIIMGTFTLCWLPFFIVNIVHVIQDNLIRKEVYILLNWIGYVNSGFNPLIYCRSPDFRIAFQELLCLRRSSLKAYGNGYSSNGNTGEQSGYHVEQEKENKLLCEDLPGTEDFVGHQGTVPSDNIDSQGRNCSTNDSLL
Thioredoxin reductase 1, cytoplasmic (Rattus norvegicus), sequence (O89049 whole entry, looked up): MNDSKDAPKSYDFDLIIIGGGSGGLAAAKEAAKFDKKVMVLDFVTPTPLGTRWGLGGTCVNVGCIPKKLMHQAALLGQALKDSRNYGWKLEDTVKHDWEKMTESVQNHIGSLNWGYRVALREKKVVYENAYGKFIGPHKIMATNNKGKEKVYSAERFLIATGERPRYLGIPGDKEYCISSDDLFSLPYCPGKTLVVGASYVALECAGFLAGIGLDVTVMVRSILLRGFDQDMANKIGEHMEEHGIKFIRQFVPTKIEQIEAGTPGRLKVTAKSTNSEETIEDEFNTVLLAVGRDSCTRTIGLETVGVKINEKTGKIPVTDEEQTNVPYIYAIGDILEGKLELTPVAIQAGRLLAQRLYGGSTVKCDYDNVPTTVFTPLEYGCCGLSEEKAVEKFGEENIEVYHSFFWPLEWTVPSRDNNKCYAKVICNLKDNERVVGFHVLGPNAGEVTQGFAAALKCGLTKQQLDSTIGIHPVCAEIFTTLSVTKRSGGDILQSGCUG
ATP-dependent DNA helicase Q1 (Homo sapiens), sequence (P46063 whole entry, looked up): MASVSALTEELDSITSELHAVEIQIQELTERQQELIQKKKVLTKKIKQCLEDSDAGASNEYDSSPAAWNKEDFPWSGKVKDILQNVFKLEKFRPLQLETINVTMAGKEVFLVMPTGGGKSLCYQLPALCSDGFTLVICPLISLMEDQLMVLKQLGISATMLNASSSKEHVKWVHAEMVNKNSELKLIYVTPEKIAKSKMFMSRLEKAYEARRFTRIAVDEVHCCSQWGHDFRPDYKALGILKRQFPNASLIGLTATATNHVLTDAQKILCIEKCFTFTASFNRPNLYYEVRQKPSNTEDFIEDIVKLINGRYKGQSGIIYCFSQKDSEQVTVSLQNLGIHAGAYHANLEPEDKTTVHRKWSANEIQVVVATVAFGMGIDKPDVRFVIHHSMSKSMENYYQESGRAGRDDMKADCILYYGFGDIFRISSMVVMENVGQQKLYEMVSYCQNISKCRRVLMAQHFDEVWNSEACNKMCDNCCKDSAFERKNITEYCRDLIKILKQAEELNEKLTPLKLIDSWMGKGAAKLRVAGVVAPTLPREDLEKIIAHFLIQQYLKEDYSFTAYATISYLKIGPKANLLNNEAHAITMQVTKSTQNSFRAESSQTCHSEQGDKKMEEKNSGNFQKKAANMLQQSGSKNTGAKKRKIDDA
Tumor susceptibility gene 101 protein (Homo sapiens), sequence (Q99816 whole entry, looked up, the tested form may be a part): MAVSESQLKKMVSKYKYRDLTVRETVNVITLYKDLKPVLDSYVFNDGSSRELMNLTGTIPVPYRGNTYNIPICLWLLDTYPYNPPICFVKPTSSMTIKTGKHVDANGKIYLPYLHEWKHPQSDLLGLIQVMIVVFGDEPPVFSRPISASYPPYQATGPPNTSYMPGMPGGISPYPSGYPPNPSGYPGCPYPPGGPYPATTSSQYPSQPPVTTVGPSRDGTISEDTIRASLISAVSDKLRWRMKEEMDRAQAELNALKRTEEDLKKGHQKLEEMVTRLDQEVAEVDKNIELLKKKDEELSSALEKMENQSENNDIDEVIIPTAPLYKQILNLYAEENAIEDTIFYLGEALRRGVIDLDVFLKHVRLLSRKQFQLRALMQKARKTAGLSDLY
DNA polymerase III PolC-type (Bacillus subtilis (strain 168)), sequence (P13267 whole entry, looked up): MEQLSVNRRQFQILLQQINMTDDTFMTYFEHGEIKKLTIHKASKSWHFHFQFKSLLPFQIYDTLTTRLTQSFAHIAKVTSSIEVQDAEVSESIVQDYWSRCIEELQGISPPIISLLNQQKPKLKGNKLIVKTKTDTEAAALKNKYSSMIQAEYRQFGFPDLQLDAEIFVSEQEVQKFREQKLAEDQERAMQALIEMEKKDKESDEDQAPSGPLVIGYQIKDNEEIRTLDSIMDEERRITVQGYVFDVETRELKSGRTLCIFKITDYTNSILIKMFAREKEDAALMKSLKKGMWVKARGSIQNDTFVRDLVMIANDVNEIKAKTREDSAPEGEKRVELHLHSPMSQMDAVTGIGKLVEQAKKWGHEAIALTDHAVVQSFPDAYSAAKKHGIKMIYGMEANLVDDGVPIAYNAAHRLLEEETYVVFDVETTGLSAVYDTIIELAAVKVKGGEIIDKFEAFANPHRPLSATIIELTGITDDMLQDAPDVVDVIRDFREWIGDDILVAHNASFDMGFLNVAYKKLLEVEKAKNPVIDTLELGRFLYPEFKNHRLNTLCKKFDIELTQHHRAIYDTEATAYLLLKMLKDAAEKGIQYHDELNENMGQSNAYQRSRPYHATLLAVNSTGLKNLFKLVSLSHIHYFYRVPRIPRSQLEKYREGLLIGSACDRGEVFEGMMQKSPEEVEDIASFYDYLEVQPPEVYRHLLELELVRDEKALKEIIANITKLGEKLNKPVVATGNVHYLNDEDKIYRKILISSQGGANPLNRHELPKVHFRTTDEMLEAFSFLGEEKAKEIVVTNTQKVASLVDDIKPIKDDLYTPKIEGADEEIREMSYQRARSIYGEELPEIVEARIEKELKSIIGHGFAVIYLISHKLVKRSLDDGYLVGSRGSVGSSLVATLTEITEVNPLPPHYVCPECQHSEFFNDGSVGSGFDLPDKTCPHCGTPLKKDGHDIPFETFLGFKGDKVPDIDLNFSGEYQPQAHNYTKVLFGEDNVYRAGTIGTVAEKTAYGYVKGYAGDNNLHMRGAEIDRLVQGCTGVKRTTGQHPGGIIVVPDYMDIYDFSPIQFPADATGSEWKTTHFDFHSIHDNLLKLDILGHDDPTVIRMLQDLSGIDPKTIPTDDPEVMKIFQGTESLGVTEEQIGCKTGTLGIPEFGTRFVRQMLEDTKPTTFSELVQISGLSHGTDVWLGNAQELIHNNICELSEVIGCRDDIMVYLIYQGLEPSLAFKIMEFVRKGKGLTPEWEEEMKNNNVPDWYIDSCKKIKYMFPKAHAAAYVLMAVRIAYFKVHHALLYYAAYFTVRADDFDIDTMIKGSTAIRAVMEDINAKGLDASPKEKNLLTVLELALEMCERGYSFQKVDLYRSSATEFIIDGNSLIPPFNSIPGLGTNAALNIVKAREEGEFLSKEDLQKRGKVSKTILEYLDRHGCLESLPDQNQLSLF
Ferritin light chain (Equus caballus), sequence (P02791 2-175 limits assumed): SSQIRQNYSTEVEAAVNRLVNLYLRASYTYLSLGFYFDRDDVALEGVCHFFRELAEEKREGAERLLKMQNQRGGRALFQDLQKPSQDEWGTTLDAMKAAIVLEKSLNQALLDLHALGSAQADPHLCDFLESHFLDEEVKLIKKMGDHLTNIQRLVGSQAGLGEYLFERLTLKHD

C[C@]12CCC(=O)C=C1CC[C@@H]1[C@@H]2[C@@H](O)C[C@@]2(C)[C@H]1CC[C@]2(O)C(=O)CO
inactive: [1] | [2] | [3] | [4] | [5] | [6] | [7] | [8] | [9]

Cc1cc2c(C(C)C)c(O)c(O)c(C=O)c2c(O)c1-c1c(C)cc2c(C(C)C)c(O)c(O)c(C=O)c2c1O
inactive: [6] | [7]

Cc1cccc(-c2[nH]c(C(C)(C)C)nc2-c2ccc3nccnc3c2)n1
inactive: [1] | [2] | [4] | [5] | [6] | [10] | [7] | [9]

Nc1ncnc2nc(-c3ccc(N4CCOCC4)nc3)cc(-c3cccc(Br)c3)c12
inactive: [1] | [2] | [3] | [4] | [5] | [6] | [7] | [8] | [9]

CCC(C)N(C)C(=O)c1cc2ccccc2c(-c2ccccc2Cl)n1 (centres undefined)
active: [11] 12.6 µM
not listed: [8] | [14] | [15] | [16] | [17] | [18]
inactive: all other assays above

NCCc1ccc(O)c(O)c1
not listed: [2] | [3] | [8] | [11] | [18]
inactive: all other assays above

O=C(Nc1nc2ccccc2n1CCN1CCOCC1)c1cccc([N+](=O)[O-])c1
inactive: [1] | [15] | [4] | [5] | [6] | [10] | [7] | [9]

CC(C)(Sc1ccc(CCN(CCCCC2CCCCC2)C(=O)NC2CCCCC2)cc1)C(=O)O
active: [18] 28.2 µM | [13] 12.6 µM | [5] 26.7 µM
not listed: [4] | [8] | [10] | [12] | [14] | [15]
inactive: all other assays above

Nc1nc2c(ncn2COCCO)c(=O)[nH]1
not listed: [4] | [9] | [15] | [18]
inactive: all other assays above

CCOC(=O)C1=C[C@]2(CC)CCCN3CCc4c(n1c1ccccc41)[C@@H]32
active: [11] 12.6 µM
not listed: [10] | [15] | [16] | [17] | [18]
inactive: all other assays above

OC(CCN1CCCCC1)(c1ccccc1)C1CC2C=CC1C2 (centres undefined)
inactive: [1] | [2] | [3] | [4] | [5] | [6] | [10] | [7] | [8] | [9]

CCOC(=O)N1CCC(=C2c3ccc(Cl)cc3CCc3cccnc32)CC1
active: [11] 10 µM
inactive: [14] | [12] | [1] | [4] | [5] | [6] | [7] | [9]

Nc1nc2ccc(OC(F)(F)F)cc2s1
not listed: [10] | [13] | [15] | [16] | [17] | [18]
inactive: all other assays above

Cc1ccccc1C(OCCN(C)C)c1ccccc1 (centres undefined)
not listed: [11] | [18]
inactive: all other assays above

Cc1ccc(N(CC2=NCCN2)c2cccc(O)c2)cc1
not listed: [11] | [15] | [18]
inactive: all other assays above

Cn1cnc([N+](=O)[O-])c1Sc1ncnc2nc[nH]c12
not listed: [10] | [11] | [13] | [15] | [17] | [18]
inactive: all other assays above
